Our source for the outcome and Potency values is PubChem BioAssay (Tox21).

SMILES strings stand for the structures. “And” between values parts separate entries of the source, which are not always exact repeats. Identical values can stand only once. Records with an inconclusive call do not appear. Where a structure was tested more than once in an assay, its records may differ in their call. The source made the active and inactive calls. Unless noted, the call rests on the fitted dose curve; in most records, active means well fitted curve in the direction sought with a large enough effect in the repeat runs; inconclusive means weak or mixed curves; inactive means no such curve, though single readings can be large; an effect the other way counts as inactive or inconclusive.

Assay [1] can be described thus: qHTS assay to identify small molecule antagonists of the peroxisome proliferator-activated receptor delta (PPARd) signaling pathway - cell viability counter screen (AID 743213). Further: nearly all actives have a fitted effect of over 50% in size. In short, it runs like this:
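Same-well viability: cells pre-incubated 5 h, dosed with compound plus 300 nM L165041, kept 17 h at 37 C, FRET substrate 2 h RT, then CellTiter-Glo 30 min RT and luminescence.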
(In general: qHTS replaces the single test concentration by a dilution series.)

The nature of assay [2]: qHTS assay to identify small molecule agonists of the farnesoid-X-receptor (FXR) signaling pathway - cell viability counter screen (AID 743218). Further: nearly all actives have a fitted effect of over 45% in size. In short, it runs like this:
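Readout: CellTiter-Glo luminescence, 30 min RT, multiplexed after the FXR-bla FRET reading. HEK 293T FXR-UAS-bla cells received compound 5 h post-plating and were incubated 16 h at 37 C.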

Assay [3] in a line: qHTS assay to identify small molecule antagonists of the farnesoid-X-receptor (FXR) signaling pathway - cell viability counter screen (AID 743221; active means well fitted cell-killing curve with a large enough effect in the repeat runs, not every such curve was filed as active; further: nearly all actives have a fitted effect of over 50% in size). An outline of the steps:
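Cytotoxicity counter screen run in the FXR-bla reporter wells: HEK 293T cells exposed to compound with 50 uM (final) chenodeoxycholic acid for 16 h, 37 C, then viability measured by CellTiter-Glo luminescence after 30 min, room temperature.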

The target of assay [4] is Vitamin D3 receptor (Homo sapiens) (UniProt P11473). Briefly: qHTS assay to identify small molecule agonists of the vitamin D receptor (VDR) signaling pathway (AID 743222; calls by dose curve). An outline of the steps: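 Following 4 h attachment at 37C, VDR-bla cells (2,000 per well) received DMSO-dissolved compounds or controls. After 16 h incubation, LiveBLAzer B/G FRET substrate was added and fluorescence read 2 h later at room temperature.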
Sequence of Vitamin D3 receptor (Homo sapiens) (P11473 whole entry, looked up): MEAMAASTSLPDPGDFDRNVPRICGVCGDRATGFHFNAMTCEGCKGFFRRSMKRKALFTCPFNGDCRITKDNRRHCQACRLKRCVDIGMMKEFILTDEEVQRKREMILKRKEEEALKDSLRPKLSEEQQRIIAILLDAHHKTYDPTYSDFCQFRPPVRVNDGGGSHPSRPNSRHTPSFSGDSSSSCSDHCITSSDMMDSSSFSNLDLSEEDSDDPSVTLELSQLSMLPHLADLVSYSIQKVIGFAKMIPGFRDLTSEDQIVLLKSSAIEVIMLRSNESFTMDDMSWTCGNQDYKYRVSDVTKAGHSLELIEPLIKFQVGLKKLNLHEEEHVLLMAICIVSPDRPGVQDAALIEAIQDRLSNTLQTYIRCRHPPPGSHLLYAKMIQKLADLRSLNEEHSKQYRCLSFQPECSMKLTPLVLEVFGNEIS

Assay [5] has the same target. The experiment in a line: qHTS assay to identify small molecule antagonists of the vitamin D receptor (VDR) signaling pathway (AID 743223; active means well fitted inhibition curve with a large enough effect in the signal ratio in the repeat runs, not every such curve was filed as active; the % refers to the signal ratio). In short, it runs like this: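 Antagonist mode: compound added to VDR-bla cells alongside agonist 1alpha,25-dihydroxyvitamin D3 (3 nM final), incubation 16 h at 37C. Read-out is LiveBLAzer FRET fluorescence, 2 h at room temperature.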

Assay [6] can be described thus: qHTS assay to identify small molecule agonists of the vitamin D receptor (VDR) signaling pathway - cell viability counter screen (AID 743224). Further: series mostly up to about 63 µM; nearly all actives have a fitted effect of over 50% in size. In short, it runs like this:
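In parallel with the bla FRET readout, cytotoxicity toward VDR-bla cells after 16 h compound exposure was assessed by CellTiter-Glo, with luminescence recorded after a 30 min room-temperature incubation.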

Assay [7] in a line: qHTS assay to identify small molecule antagonists of the vitamin D receptor (VDR) signaling pathway - cell viability counter screen (AID 743225). Further: nearly all actives have a fitted effect of over 50% in size. An outline of the steps:
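Cytotoxicity counter screen read by CellTiter-Glo luminescence (30 min, room temperature) in the same wells as the VDR-bla antagonist readout. HEK 293T VDR-UAS-bla cells had 16 h at 37C with compound and 3 nM (final) 1-alpha,25-dihydroxyvitamin D3, then 2 h with FRET substrate.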

Assay [8] can be described thus: qHTS assay to identify small molecule agonists of the NFkB signaling pathway (AID 1159509; active means well fitted curve in the direction sought with a large enough effect in the signal ratio in the repeat runs, not every such curve was filed as active; the % refers to the signal ratio; further: series mostly up to about 61 µM). In short, it runs like this: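 Beta-lactamase reporter assay run in quantitative high-throughput format on an NF-kB-responsive ME-180 line, with 5 hr compound treatment and a FRET-based blue/green fluorescence readout.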
Assay [9] is described as follows: qHTS assay to identify small molecule agonists of the NFkB signaling pathway - cell viability counter screen (AID 1159515; calls by dose curve; further: series mostly up to about 61 µM; nearly all actives have a fitted effect of over 55% in size). An outline of the steps:
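Plate 2,000 NFkB-bla ME-180 cells/well; incubate overnight. Add compounds, 5 hr at 37 C. Add FRET substrate, 1.5 hr RT. Add CellTiter-Glo, 30 min RT; read luminescence.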

The nature of assay [10]: qHTS assay to identify small molecule agonists of the endoplasmic reticulum stress response signaling pathway (AID 1159516; active means well fitted activation curve with a large enough effect in the signal ratio in the repeat runs, not every such curve was filed as active; the % refers to the signal ratio). An outline of the steps: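 Beta-lactamase expression from the ER stress response element in HeLa reporter cells is quantified with the LiveBLAzer B/G FRET substrate, read at 405 nm excitation after 2 hr at room temperature, following 5 hr compound treatment at 37 C.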

Assay [11] is described as follows: qHTS assay to identify small molecule agonists of the endoplasmic reticulum stress response signaling pathway - cell viability counter screen (AID 1159517; calls by dose curve). An outline of the steps:
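Steps: seed 1,500 ESRE-bla HeLa cells per well; incubate overnight at 37 C, 5% CO2; add compounds in DMSO for 5 hr; run FRET substrate 2 hr RT; add CellTiter-Glo, wait 30 min, read luminescence.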

Assay [12] is described as follows: qHTS assay to identify small molecule antagonists of the retinoid-related orphan receptor gamma (ROR-gamma) signaling pathway - cell viability counter screen (AID 1159520). Further: nearly all actives have a fitted effect of over 50% in size. Further: potency means the concentration at half of the fitted maximal effect. In short, it runs like this:
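Tet-on ROR gamma CHO cells were given compounds for 2 hr, then doxycycline hyclate at 1 uM final, and incubated 16 hr at 37 C. Viability was measured as ATP content by CellTiter-Glo luminescence.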

Assay [13] concerns the target Nuclear receptor ROR-gamma (Homo sapiens) (UniProt P51449). Briefly: qHTS assay to identify small molecule antagonists of the retinoid-related orphan receptor gamma (ROR-gamma) signaling pathway (AID 1159521; further: nearly all actives have a fitted effect of over 50% in size; further: potency means the concentration at half of the fitted maximal effect). In short, it runs like this: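 Antagonist read-out: drop in luminescence (ONE-Glo) from an RORE-LUC reporter in CHO cells with doxycycline-inducible ROR-gamma; 2 hr compound pretreatment, 1 uM doxycycline, 16 hr incubation at 37 C.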

Assay [14] is described as follows: qHTS assay to identify small molecule agonists of the AP-1 signaling pathway - cell viability counter screen (AID 1159525; calls by dose curve; further: nearly all actives have a fitted effect of over 55% in size; further: potency means the concentration at half of the fitted maximal effect). In short, it runs like this:
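Same-well cytotoxicity counter screen of the Tox21 10K library in ME-180 cells. The readout is ATP-dependent luminescence after 5 h compound treatment. Data are normalised to DMSO and tetra n-octyl ammonium bromide controls.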

Assay [15] in a line: qHTS assay to identify small molecule agonists of the AP-1 signaling pathway (AID 1159526; calls by dose curve).
The target of assay [16] is Retinoic acid receptor RXR-alpha (Homo sapiens) (UniProt P19793). The experiment in a line: qHTS assay to identify small molecule agonists of the RXR signaling pathway (AID 1159527; calls by dose curve; further: nearly all actives have a fitted effect of over 35% in size; further: potency means the concentration at half of the fitted maximal effect). An outline of the steps: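 Agonist-mode beta-lactamase reporter assay: HEK 293T RXR-alpha-UAS-bla cells treated 16 hr at 37 C with compounds, 9-cis retinoic acid as positive control. LiveBLAzer FRET substrate, 405 nm excitation, 460/530 nm emission.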
Sequence of Retinoic acid receptor RXR-alpha (Homo sapiens) (P19793 whole entry, looked up): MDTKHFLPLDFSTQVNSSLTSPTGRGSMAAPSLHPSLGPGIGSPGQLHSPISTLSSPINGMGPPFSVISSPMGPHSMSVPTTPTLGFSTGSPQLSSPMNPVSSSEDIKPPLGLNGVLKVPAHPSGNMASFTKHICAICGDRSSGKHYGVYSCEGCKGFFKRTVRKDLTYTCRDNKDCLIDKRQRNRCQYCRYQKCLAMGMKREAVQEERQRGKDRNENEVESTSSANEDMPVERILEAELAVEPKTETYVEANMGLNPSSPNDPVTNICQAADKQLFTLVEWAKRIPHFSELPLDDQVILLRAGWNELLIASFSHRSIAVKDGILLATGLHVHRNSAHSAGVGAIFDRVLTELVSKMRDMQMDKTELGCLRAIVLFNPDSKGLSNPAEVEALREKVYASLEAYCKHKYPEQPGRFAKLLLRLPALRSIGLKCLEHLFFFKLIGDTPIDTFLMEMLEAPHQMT

Assay [17] concerns the target Bile acid receptor (Homo sapiens) (UniProt Q96RI1). The experiment in a line: qHTS assay to identify small molecule antagonists of the farnesoid-X-receptor (FXR) signaling pathway (AID 743217; active means well fitted inhibition curve with a large enough effect in the signal ratio in the repeat runs, not every such curve was filed as active; the % refers to the signal ratio). An outline of the steps: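 FRET fluorescence after 2 h room-temperature LiveBLAzer loading gives the readout. Prior step: FXR-bla HEK 293T cells, seeded and incubated 5 h, received test compounds plus 50 uM final CDCA for 16 h at 37 °C.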

For assay [18] the target is unchanged. The experiment in a line: qHTS assay to identify small molecule agonists of the farnesoid-X-receptor (FXR) signaling pathway (AID 743220; active means well fitted activation curve with a large enough effect in the signal ratio in the repeat runs, not every such curve was filed as active; the % refers to the signal ratio). An outline of the steps: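 FXR-UAS-bla HEK 293T cells carrying a UAS-driven beta-lactamase reporter were plated for 5 h at 37C/5% CO2, then exposed to DMSO-dissolved Tox21 10K compounds for 16 h at 37C. A LiveBLAzer B/G FRET substrate was loaded for 2 h at room temperature before fluorescence reading.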

In assay [19] the target is Peroxisome proliferator-activated receptor delta (Homo sapiens) (UniProt Q03181). The experiment in a line: qHTS assay to identify small molecule agonists of the peroxisome proliferator-activated receptor delta (PPARd) signaling pathway (AID 743212; calls by dose curve). In short, it runs like this: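 Read-out: beta-lactamase FRET fluorescence after 2 h room-temperature incubation with LiveBLAzer B/G substrate. Cells were HEK293H carrying a UAS-bla reporter for PPARd, treated at 37 C with DMSO-dissolved compounds.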
Sequence of Peroxisome proliferator-activated receptor delta (Homo sapiens) (Q03181 whole entry, looked up): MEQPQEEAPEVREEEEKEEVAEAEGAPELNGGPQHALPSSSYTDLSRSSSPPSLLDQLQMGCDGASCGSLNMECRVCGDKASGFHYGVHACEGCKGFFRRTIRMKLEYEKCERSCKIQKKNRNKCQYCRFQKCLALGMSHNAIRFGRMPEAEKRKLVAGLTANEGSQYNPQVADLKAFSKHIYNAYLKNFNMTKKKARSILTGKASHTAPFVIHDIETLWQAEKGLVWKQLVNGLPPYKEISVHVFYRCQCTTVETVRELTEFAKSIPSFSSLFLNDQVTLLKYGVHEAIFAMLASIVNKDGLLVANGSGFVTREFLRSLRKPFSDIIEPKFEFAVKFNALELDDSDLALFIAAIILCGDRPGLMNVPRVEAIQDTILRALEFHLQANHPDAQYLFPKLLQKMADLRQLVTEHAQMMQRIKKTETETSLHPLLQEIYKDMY

Sequence of Bile acid receptor (Homo sapiens) (Q96RI1 whole entry, looked up): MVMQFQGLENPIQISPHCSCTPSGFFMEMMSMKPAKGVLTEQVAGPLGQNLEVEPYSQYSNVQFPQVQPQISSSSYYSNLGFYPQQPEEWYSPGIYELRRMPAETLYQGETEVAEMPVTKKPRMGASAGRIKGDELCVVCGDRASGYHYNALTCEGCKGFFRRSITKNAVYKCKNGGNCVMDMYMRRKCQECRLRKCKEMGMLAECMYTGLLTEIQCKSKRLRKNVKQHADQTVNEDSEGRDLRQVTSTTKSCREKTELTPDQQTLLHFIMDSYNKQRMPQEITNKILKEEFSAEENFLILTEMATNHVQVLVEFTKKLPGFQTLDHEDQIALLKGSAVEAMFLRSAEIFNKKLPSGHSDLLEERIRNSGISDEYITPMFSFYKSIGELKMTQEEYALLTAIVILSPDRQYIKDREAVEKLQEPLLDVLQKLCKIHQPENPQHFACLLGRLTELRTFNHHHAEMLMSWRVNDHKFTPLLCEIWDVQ

For `CC1(C)[C@@H]2CC[C@@]1(C)C(=O)C2`, the outcome in assay [1], in [2], in assay [3], in assay [4], in assay [5] and in assay [6] was inactive. The compound was classed as inactive in [7], in [8], in [9], in [10] and in assay [11]. In addition, the Potency entry in assay [12], in assay [13], in assay [14], in assay [15] and in [16] was “inactive” in each case.
Take `COc1c2occc2cc2ccc(=O)oc12`: the result in assay [1], in assay [2], in assay [18], in assay [3], in assay [4] and in assay [5] was inactive. Also, the compound was called inactive in assay [6], in assay [7], in [8], in assay [9], in [10] and in assay [11]. Also, the Potency entry in assay [17], in assay [12], in [14], in assay [15] and in assay [16] was “inactive” each time.
On to `OC(Cn1cncn1)(Cn1cncn1)c1ccc(F)cc1F`, for which the compound was classed as inactive in [19], in assay [1], in [2], in assay [3], in assay [4] and in assay [5]. Besides, the compound was classed as inactive in assay [6], in [7], in assay [8], in [9], in assay [10] and in assay [11]. Further, the Potency result in assay [12], in [13], in assay [14] and in assay [15] was “inactive” in each case.
`c1ccc2[nH]ccc2c1`: the compound was called inactive in assay [1], in [2], in [3], in assay [4], in assay [5] and in [6]. Further, the call in assay [7], in assay [8], in assay [9], in assay [10] and in assay [11] was inactive. Further, the Potency in [12] was 2.69 µM (active) and inactive; in assay [13], 1.35 µM (active) and inactive; in assay [14] it was 42.9 µM (active) and inactive. For the same compound, the Potency result in [15] and in [16] was “inactive” in each case.
Consider `CC(C)(Oc1ccc(C2CC2(Cl)Cl)cc1)C(=O)O` (stereo not drawn), for which the compound was called inactive in assay [1], in assay [2], in [3], in assay [4], in [5] and in assay [6]. Moreover, the outcome in assay [7], in [8], in assay [9], in [10] and in assay [11] was inactive. Also, the Potency entry in assay [12], in [13], in [14], in assay [15] and in assay [16] was “inactive” throughout.
With `O=C(c1ccccc1)C(O)c1ccccc1` (stereo not drawn), the compound was classed as inactive in [1], in assay [2], in assay [3], in assay [4], in assay [5] and in assay [6]. In addition, the compound was classed as inactive in assay [7], in assay [8], in assay [9], in assay [10] and in assay [11]. The Potency result in assay [12], in assay [13], in assay [14] and in [15] was “inactive” each time. Moreover, the Potency result in assay [16] was “inactive and 38.9 µM (active)”.
With `CC(=O)NS(=O)(=O)c1ccc(N)cc1`, the outcome in assay [1], in assay [2], in [3], in assay [4], in [5] and in [6] was inactive. In addition, the compound was classed as inactive in [7], in assay [8], in assay [9], in [10] and in [11]. Further, the Potency result in [12], in assay [13], in [14], in [15] and in assay [16] was “inactive” throughout.
For the compound `C[C@]12C=CC(=O)C=C1CC[C@@H]1[C@@H]2[C@@H](O)C[C@@]2(C)[C@H]1CC[C@]2(O)C(=O)CO`, the compound was classed as inactive in assay [1], in assay [2], in assay [3], in assay [6], in [7] and in [8]. For the same compound, the compound was classed as inactive in assay [9], in [10] and in [11]. Also, the Potency entry in assay [12], in [13], in assay [14], in assay [15] and in [16] was “inactive” each time.
Consider `O=NO`, for which the call in assay [1], in [2], in assay [3], in assay [4], in assay [5] and in assay [6] was inactive. Also, the result in assay [7], in assay [8], in assay [9], in assay [10] and in assay [11] was inactive. Besides, the Potency result in assay [12], in assay [13], in assay [14], in assay [15] and in assay [16] was “inactive” in each case.
